The text below walks through data of PubChem BioAssay (Tox21).

Each structure is given as a SMILES string. Results filed as inconclusive are left out. Active and inactive are the calls of the source. Calls follow the shape of the full dose curve.
% is scaled to controls: 0 for no effect and ±100 for the full control effect.

The experiment deals with Thyrotropin receptor (Homo sapiens) (UniProt P16473). The experiment is described as follows: qHTS assay to identify small molecule antagonists of the thyroid stimulating hormone receptor (TSHR) signaling pathway (AID 1259385). Also: nearly all actives have a fitted effect of over 20% in size. Particulars: TSHR-HEK293 cAMP HTRF, TSH-stimulated antagonist mode; series mostly up to 92.4 µM; activity change, negative = inhibition: at the top concentration. In outline: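 TSHR-HEK293 cells (800/well) plated 18 h, then compounds with Ro20-1724 and TSH at 1.5 ng/mL final, 30 min at room temperature. cAMP quantified by HTRF (cAMP-d2/anti-cAMP-cryptate, 1 h); 15 concentrations in triplicate.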
Chain of Thyrotropin receptor (Homo sapiens) (P16473 whole entry, looked up): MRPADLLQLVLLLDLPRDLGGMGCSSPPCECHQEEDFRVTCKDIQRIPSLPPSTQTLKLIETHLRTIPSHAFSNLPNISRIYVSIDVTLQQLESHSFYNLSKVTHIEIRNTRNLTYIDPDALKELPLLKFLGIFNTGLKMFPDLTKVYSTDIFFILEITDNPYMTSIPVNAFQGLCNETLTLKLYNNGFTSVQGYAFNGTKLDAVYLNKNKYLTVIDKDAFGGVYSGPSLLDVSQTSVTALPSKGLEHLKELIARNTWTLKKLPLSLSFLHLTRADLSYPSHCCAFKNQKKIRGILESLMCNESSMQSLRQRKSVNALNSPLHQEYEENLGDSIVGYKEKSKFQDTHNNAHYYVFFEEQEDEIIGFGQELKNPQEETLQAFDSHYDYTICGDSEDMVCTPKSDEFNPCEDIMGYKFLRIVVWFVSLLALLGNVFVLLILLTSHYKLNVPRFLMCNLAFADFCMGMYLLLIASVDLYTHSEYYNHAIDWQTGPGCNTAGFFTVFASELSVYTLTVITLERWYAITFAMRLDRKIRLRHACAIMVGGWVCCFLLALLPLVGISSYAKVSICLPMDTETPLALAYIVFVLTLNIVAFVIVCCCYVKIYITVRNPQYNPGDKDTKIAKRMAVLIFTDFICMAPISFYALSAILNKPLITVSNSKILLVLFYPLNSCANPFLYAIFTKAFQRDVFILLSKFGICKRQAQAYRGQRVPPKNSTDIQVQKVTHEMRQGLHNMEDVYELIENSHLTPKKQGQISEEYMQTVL
Background: Quantitative high-throughput screening tests each substance at several concentrations.
For `CCN(CC)C(=O)/C(C#N)=C/c1cc(O)c(O)c([N+](=O)[O-])c1`, the “activity change, negative = inhibition” value was -0.885% [at 42.5 µM] (inactive).
With `C[C@@H]1C[C@H]2[C@@H]3CCC4=CC(=O)C=C[C@]4(C)[C@@]3(F)[C@@H](O)C[C@]2(C)[C@@]1(O)C(=O)COP(=O)(O)O`, the “activity change, negative = inhibition” value was 0.375% (inactive).
`O=C(O)CN1C(=O)c2cccc3cccc(c23)C1=O`: the “activity change, negative = inhibition” value is 0.413% [at 42.5 µM] (inactive).
`CCOC(=O)c1c(N)sc2c1CCN(Cc1ccccc1)C2`: the “activity change, negative = inhibition” value was 6.82% [at 42.5 µM] (inactive).
As to `CC[C@@H](CO)NCCN[C@@H](CC)CO`, the “activity change, negative = inhibition” value is 0.962% [at 42.5 µM] (inactive).
Consider `CCOC(=O)c1ccc(NC(=O)CN2CCCCC2)cc1`, for which the “activity change, negative = inhibition” value was -0.0212% [at 42.5 µM] (inactive).
`Cc1cn([C@H]2C[C@H](F)[C@@H](CO)O2)c(=O)[nH]c1=O`: the “activity change, negative = inhibition” value is 1.5% [at 42.5 µM] (inactive).
Regarding `O=S(=O)(O)CO`, the “activity change, negative = inhibition” value is 2.44% (inactive).
As to `COC(=O)Nc1nc2ccc(C(=O)C3CC3)cc2[nH]1`, the “activity change, negative = inhibition” value was 0.138% [at 42.5 µM] (inactive).
Take `CCCCCCCCCCCSCC(=O)O`: the “activity change, negative = inhibition” value is 0.426% (inactive).
In the case of `CC(C)C(O)C(C)(C)CO` (configuration not stated), the “activity change, negative = inhibition” value is -0.0056% (inactive).
With `Nc1nc(-c2ccc([N+](=O)[O-])cc2)cs1`, the “activity change, negative = inhibition” value was 0.822% (inactive).
Under `CC(CCc1ccc(O)cc1)NCCc1ccc(O)c(O)c1` (configuration not stated) stands 5.08% [at 42.5 µM] (inactive).
For `COc1cc(NC(C)CCCN)c2ncccc2c1` (configuration not stated), the “activity change, negative = inhibition” value was 5.23% [at 42.5 µM] (inactive).
`CC(C)OC(=O)c1ccccc1C(=O)OC(C)C`: the “activity change, negative = inhibition” value is -2.5% (inactive).
As to `Cc1ccccc1S(N)(=O)=O`, the “activity change, negative = inhibition” value was 0.593% (inactive).
For `COc1cc(S(=O)(=O)Nc2ccccc2)c(OC)cc1N`, the “activity change, negative = inhibition” value was -0.528% (inactive).
As for `COC1CCC=CO1` (configuration not stated), the “activity change, negative = inhibition” value was -0.875% (inactive).
`O=C1NC(=O)c2cccc3cccc1c23`: the “activity change, negative = inhibition” value was 6.27% (inactive).
With `c1ccc2sc(SSc3nc4ccccc4s3)nc2c1`, the activity change, negative = inhibition is 2.43% [at 19 µM] (inactive).
In the case of `NC(=O)c1ccccc1[N+](=O)[O-]`, the “activity change, negative = inhibition” value is -1.84% (inactive).
With `COc1cc(NCc2ccc3nc(N)nc(N)c3c2C)cc(OC)c1OC`, the “activity change, negative = inhibition” value is 0.245% [at 42.5 µM] (inactive).
